This note sets out measurements from the supplement of paper PMC6555819.

This test deals with RARg homodimer (NR concentration 270 nM). Description: PBM binding z-score (relative to random genomic background probes); higher = stronger binding; sequences stand for … in GC…GCGATTGACAGCGTAGAATGAAGG
The method, boiled down:
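Regression normalization was applied to scanned fluorescence from custom Agilent 4×180K protein-binding microarrays. Before scanning, arrays were incubated 1 h with ligand-free nuclear receptor dimers, and binding was detected with antibodies against each partner (one per run). Binding z-scores use the random background probes as reference.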
ACTCAGAGGACAAAGGTCAGAGCTACGCCAGTGA registered a PBM binding z-score of 5.89.
Under CGTCCAAGGTCAAAGCTCAGTGAAGAGATGACGG stands 6.4.
On to CCTACTGGGCCAGTCAGAGGTCATTGATCATATG, for which the PBM binding z-score was 2.79.
As to CCTACTGGGCCATCAGGTCTTTGATATCAACGTT, the PBM binding z-score was -0.00289.
Under ACTATTAGTTGATTTAGGGCAACCGATACGACGC stands 0.883; under CCTCGGAGGACAGAAGGTTAGAGCTGTCCGCTTT, 0.681; under CAGCCTAGGTCAGGGCCAGTGTAGGAGGAACGTT, 3.69.
The figure for GCTTACGGGTCAAAGGTTTTAGCATGAATAGAAT is 4.15; for ATAGAAAGGTCGACGAGGTGAGTATACACCGTTT it is 3.86; for TCTAGTTGGTCAAAGGTCACACAATCGAAATGCG it is 7.01.
In turn, CCTACTGGGCCAAAGGTCATCGATTCCAATGCTC gave a PBM binding z-score of 5.38.
The figure for CAAACTAGGTCACAGAGGTCAAAGTGCGTGCGTA is 7.84; for CGTCCAAGGTCAATGCTAGGTCAGCGAAAGCATT it is 7.14.
Consider CCTACTGGCCCATTCAGAGGTCATTGATCATATG, for which the PBM binding z-score came to 2.56.
Under ATCGAACGGTCGAAGGTGAGTATACCCACCCGAA stands 0.957; under CAAACTAGGTCACCGGAAGGTTAAAGTCCGCATG, 5.79.
The figure for ATCTCTAGGTAAAGTTCAGTGGAAGATCGATAGA is 2.47.
Under ATCTCTAGCTAAAAGTTCAGTGAATCCCGAGGAT stands 1.84.
CCTTACGGCTCACTCCAGGTTATAGCATCGGAGT displayed a PBM binding z-score of 0.148.
The figure for AGAATGAGGTTAAGATCAGGGAAACAGAATACAT is 1.52; for AGAATGAGCTTAAGATCAGGGAAACAGAATACAT it is 0.233.
GCAGACAGGTGAAACGCAGGTAACTCTGGGTGGC came in with a PBM binding z-score of 0.0252.
